An excerpt weighted towards active compounds, which were near 2.5% of everything screened.
GALK inhibitor – inhibitors of human galactokinase (GALK). P51570. recombinant GALK, Kinase-Glo ATP luminescence, 1 h. Potency, µM (top dose mostly 57.5 µM), for the others: top-dose activity, negative = inhibition, usual class: inhibitors. 44,000 tested, under 10 active;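 also: plate controls were full GALK reaction for no effect and reaction lacking GALK for full effect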
Target sequence (P51570 whole entry, looked up): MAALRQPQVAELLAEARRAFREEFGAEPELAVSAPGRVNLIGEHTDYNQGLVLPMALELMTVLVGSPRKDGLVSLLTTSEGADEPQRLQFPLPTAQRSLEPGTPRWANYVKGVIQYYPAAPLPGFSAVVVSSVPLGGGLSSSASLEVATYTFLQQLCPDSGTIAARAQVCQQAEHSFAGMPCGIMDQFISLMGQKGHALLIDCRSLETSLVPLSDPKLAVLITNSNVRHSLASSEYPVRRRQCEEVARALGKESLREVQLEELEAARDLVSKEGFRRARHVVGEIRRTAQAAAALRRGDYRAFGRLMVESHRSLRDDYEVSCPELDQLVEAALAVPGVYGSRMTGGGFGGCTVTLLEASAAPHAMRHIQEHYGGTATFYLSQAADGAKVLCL
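Compounds were pinned into ATP buffer, then GALK-galactose mix was added (final 5 nM enzyme, 35 uM ATP, 100 uM galactose, pH 8.0). After 1 h at room temperature, Kinase-Glo Plus was added and luminescence read.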
HTT-AS act – activates huntingtin-antisense promoter activity; HEK293 HTT-AS promoter firefly luciferase reporter, 24 h; response scale: percent change from vehicle, -100% = no light; Potency, µM (doses to about 57.5 µM), without a hit: at the highest dose activity change, positive = activation, actives largely listed as activators; hit rate 0.24% among 48,000; also: potency is read from the fitted curve at half-maximal effect; nearly all actives have a fitted effect of over 55% in size
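Firefly luciferase readout (Dual-Glo, 10 min RT) after 24 h, 37 °C compound exposure (final up to 57.5 uM) of HEK293 reporter cells cultured 24 h beforehand; PTC124 at 50 uM final as control inhibitor; activity scaled vehicle 0%, zero RLU -100%.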
HTT prom inh – inhibits huntingtin promoter activity. Potency, µM (titrated, usually from 57.5 µM), without a hit: at the top dose activity change, negative = inhibition, hits mostly inhibitors. HEK293 HTT promoter firefly luciferase reporter, 24 h. hit rate 0.93% among 48,000; also: potency is read from the fitted curve at half-maximal effect; nearly all actives have a fitted effect of over 50% in size
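HEK293 luciferase promoter-reporter cells (2,500/well) plated 24 h, then compounds added at up to 57.5 uM final for 24 h at 37 °C. Firefly luminescence by Dual-Glo, normalized to vehicle (0%) and zero RLU (-100%).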
FH mod – Identification of activators of human fumarate hydratase by quantitative high-throughput screening. Fumarate hydratase, mitochondrial (Homo sapiens), P07954. FH coupled MDH/diaphorase resazurin fluorescence, 15 min. hit rate 0.22% among 54,000. AID 1347055, 2019. Potency, µM (top dose mostly 79.9 µM), inactives show at the highest dose activity change, negative = inhibition, most hits filed as inhibitors; also: potency is read from the fitted curve at half-maximal effect; % is scaled to controls: 0 for no effect and ±100 for the full control effect; the screen sought activators but most active calls are inhibition curves; nearly all actives have a fitted effect of over 45% in size
NTMT1 inhibitor – blocks human N-terminal methyltransferase 1 activity; Q9BV86; NTMT1 MTase-Glo SAH luminescence, purified enzyme; Potency, µM (doses to about 114 µM), for the others: at the top dose activity change, negative = inhibition, usual class: inhibitors; hit rate 2.5% among 59,000; AID 1645870;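 also: potency is read from the fitted curve at half-maximal effect; plate controls were DMSO vehicle for no effect and no enzyme for full effect; nearly all actives have a fitted effect of over 65% in size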
Target sequence (Q9BV86 whole entry, looked up): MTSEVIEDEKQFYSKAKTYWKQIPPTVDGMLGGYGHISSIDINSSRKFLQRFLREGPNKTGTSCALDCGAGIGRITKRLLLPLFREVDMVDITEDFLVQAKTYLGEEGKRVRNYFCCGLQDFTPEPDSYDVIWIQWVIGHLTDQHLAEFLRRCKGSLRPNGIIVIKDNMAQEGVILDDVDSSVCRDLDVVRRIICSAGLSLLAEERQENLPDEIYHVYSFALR
* hit, by the source's call; ? = inconclusive; / = no result shown; ! = repeats disagree; [ ] = dose if it differs, or a comment. Calls follow the shape of the dose curve; as a rule, active = well fitted curve in the direction sought with a large enough effect; inconclusive = small, poorly fitted or top-dose-only effect, or another doubt; inactive = no such curve, though single readings can be large; an effect the other way counts as inactive or inconclusive.

SMILES	GALK inhibitor	HTT-AS act	HTT prom inh	FH mod	NTMT1 inhibitor
CCCC(=O)c1cc(O)c(O)cc1O	/	-36%[116 µM]	?	?	40µM*
CCOc1ccccc1C1CC(=O)NC(C)=C1C(=O)OC1CCCCCC1 (stereo unspecified)	1%	-45%	32µM*	-19%	0%
O=C(O)C1=CC(=C(c2ccc(O)c(C(=O)O)c2)c2ccc(O)c(C(=O)O)c2)C=CC1=O	/	/	/	16µM*	/
Cc1ccc(S(=O)(=O)c2cnc(SCC(=O)Nc3ccccc3C(F)(F)F)[nH]c2=O)cc1C	4%	-9%	-9%	-21%	89µM*
CCCCC(C)(C)[C@H](O)C=C[C@H]1[C@H](O)CC(=O)[C@H]1CC=CCCCC(=O)O	/	-8%	-8%	-10%[53.3 µM]	50µM*
O=C(COc1ccccc1F)NC1CC(=O)N(c2ccc3c(c2)OCCO3)C1 (stereo unspecified)	-1%	-2%	2%	-15%	89µM*
O=C(Cn1nc(-c2ccc3c(c2)OCO3)ccc1=O)NCCc1ccccc1	/	/	/	/	-5%
Cc1ccc(OCCn2c(CCNC(=O)N3CCCCC3)nc3ccccc32)cc1	/	/	/	/	8%
COc1cc(C)c(/C=C/C(C)=C/C=C/C(C)=C/C(=O)O)c(C)c1C	/	/	/	/	79µM*
Cc1ccc(N2CCN(C(=O)c3cnc(N4CCCCC4)c4ccccc34)CC2)c(C)c1	-1%	-29%	?	-16%	-2%
COc1cc(N2CCC(N3CCN(C)CC3)CC2)ccc1Nc1ncc(Cl)c(Nc2ccccc2P(C)(C)=O)n1	/	/	/	?	0%
COc1cc2ccccc2cc1C(=O)Nc1cccc(-c2nc3cc(C)c(C)cc3o2)c1	0%	-74%	7.1µM*	-2%	?
C/C=C(/C)C(=O)O[C@@H]1C[C@@H](OC(=O)/C(C)=C\C)[C@@]2(C)C3C(=O)C=C(C)C2C3C1(C)C	/	/	/	-3%[53.3 µM]	8%[29.8 µM]
Cc1ccc(NCc2cccn2-c2nnc(N3CCC(C(=O)NC(C)C)CC3)s2)cc1	-2%	-38%	?	-8%	89µM*
COc1cccc(NC(=O)C2CCN(S(=O)(=O)c3cc(-c4noc(C)n4)ccc3C)CC2)c1	-2%	-53%	13µM*	-26%	15%
CC(C)(C)C1CCc2nc(NC(=O)COc3ccccc3[N+](=O)[O-])sc2C1 (stereo unspecified)	0%	-77%	4.5µM*	-13%	20%
CCCCn1cnc2cc(C(=O)N3CCCCC3)ccc21	/	/	/	/	15%
COCCCNC(=O)c1ccc2nc(CCc3ccccc3)oc2c1	0%	30%	14%	-3%	0%
CC(C)c1ccc(NC(=O)c2ccc(F)c(S(=O)(=O)N3CCN(c4ccccc4F)CC3)c2)cc1	0%	-13%	?	-8%	14%
COc1ccc(CNC(=O)c2cnn(-c3ccccc3)c2-n2cccc2)cc1OC	5%	/	/	/	/
N[C@@H]1CN(c2c(F)cc3c(=O)c(C(=O)O)cn([C@@H]4C[C@@H]4F)c3c2Cl)CC12CC2	/	/	/	/	15%
Cc1noc(-c2sc3c(c2-c2nc4ccccc4s2)CCNC3)n1	/	/	/	/	18%
COc1cc2c(Nc3ccc(Cl)c(Cl)c3F)ncnc2cc1OCC1C[C@@H]2CN(C)C[C@H]2C1	/	-50%	?	5%[53.3 µM]	24µM*
Cc1cc(C)c(NC(=O)Cn2c(=O)oc3cc(S(=O)(=O)N4CCCCCC4)ccc32)c(C)c1	-1%	-42%	10µM*	-11%	1%
O=C([C@H](Cc1ccc(O[S+](=O)([O-])c2cccnc2)cc1)N[S+](=O)([O-])c1ccccn1)N1CCN(c2ccccc2)CC1	/	/	/	/	1%
SMILES	GALK inhibitor	HTT-AS act	HTT prom inh	FH mod	NTMT1 inhibitor
CN1CCCN=C1/C=C/c1cccs1	/	-8%	-5%	5%[53.3 µM]	50µM*!
COc1ccc(N2CCN(C(=O)c3ccc(NC(=O)c4nsc5ccccc45)cc3)CC2)cc1	2%	?	?	?	?
Cc1cc(-c2cc(O)ccc2Cl)cc2nnc(Nc3ccc(OCCN4CCCC4)cc3)nc12	/	/	/	0%	20µM*
Cc1nc2cc(-c3ccccc3)nn2c(C)c1CCC(=O)N1CCN(c2ccc(F)cc2)CC1	7%	-75%	2µM*	-22%	26%
Cn1nccc1Nc1nccc(-c2cc3c(s2)C(C)(C)N(CCN2CCOCC2)C3=O)n1	/	/	/	/	3%
CC1CCN(S(=O)(=O)c2ccc3c(c2)N(CC(=O)N2CCN(c4ccccc4)CC2)C(=O)CO3)CC1	-2%	-32%	-24%	-4%	89µM*
COc1cc2c(NC3CCN(C)CC3)nc(N3CCCN(C)CC3)nc2cc1OCCCN(C)C	/	/	/	/	-18%
CCOc1ccccc1NC(=O)N1CCN(C)c2ncccc21	9%	-20%	-14%	-21%	89µM*
CCCC1CCN(C(=O)CC(c2ccc3c(c2)OCO3)c2c(O)cc(OC)cc2OC)C1 (stereo unspecified)	/	/	/	/	1%[228 µM]
COc1cc2c(Oc3ccc4[nH]c(C)cc4c3F)ncnc2cc1OCCCN1CCCC1	/	-24%	?	39%	45µM*!
COc1ccc(C(=O)Nc2ccc(S(=O)(=O)N(Cc3ccccc3)c3ccccc3)cc2)cc1	1%	-38%	5µM*	3%	15%
C/C(=C\c1ccc(F)cc1)C1Nc2cccc3cccc(c23)N1	/	/	/	/	-5%
CNC[C@H](O)c1ccc(O)c(O)c1	/	-20%[116 µM]	-12%[116 µM]	-1%[53.3 µM]	55µM*!
COc1ccc(-n2c(SCC(=O)NCc3ccc(C)cc3)nc3n[nH]c(C)c3c2=N)cc1	2%	-22%	-5%	1%	2%
COC(=O)c1cccc(NC(=O)c2nsc3ccccc23)c1	7%	?	-34%	-8%	45µM*
CN(C)c1ccc(CNc2nc(-c3ccco3)nn2S(=O)(=O)c2ccc(Cl)cc2)cc1	-4%	?	38%	-21%	-2%
COc1cc(OC)c(NS(=O)(=O)c2ccc3c(c2)NC(=O)CCS3)cc1Cl	0%	-49%	28µM*	-14%	14%
Cc1ccc(N2C(=O)N(Cc3cccc(Cl)c3)c3ccccc3S2(=O)=O)cc1	-1%	-27%	?	-8%	-25%
Cc1ccc(N2CCN(C(=O)c3ccc4c(Cl)c5c(nc4c3)CCCC5)CC2)c(C)c1	10%	-9%	-6%	-4%	4%
CN(C)/C(N)=N/C(=N)N	/	/	/	/	48%[57.5 µM]
CC(C)c1ccc(-c2cc(=O)c3ccccc3o2)cc1	/	/	/	-8%	0%[57.5 µM]
